Values joined by “and” are separate entries in the source; they are usually repeats but may differ in a detail not shown here. Identical values can stand only once. Results filed as inconclusive are left out. Entries that show only a call come without a potency. Active and inactive are the calls of the source. The call rests on the fitted dose curve; in most records, active means well fitted cell-killing curve with a large enough effect in the repeat runs; inconclusive means weak or mixed curves, or effect the other way; inactive means flat fitted curve, though single readings scatter.
Potency means the concentration at half of the fitted maximal effect.

This test can be described thus: cAMP Responsive Elements (CRE) small molecule antagonists, cell-based qHTS assay: qHTS cell viability counter screen (AID 2060913). Further: nearly all actives have a fitted effect of over 40% in size. The settings on record: CRE-bla HEK293T viability, CellTiter-Glo luminescence, 5 h; series mostly up to 92.4 µM. The text has this: U.S. Tox21 Program National Center for Advancing Translational Sciences [NCATS] Division of Preclinical Innovation [DPI] U.S. Environmental Protection Agency [EPA] National Institutes of Environmental Health Sciences [NIEHS] National Toxicology Program [NTP] U.S. Food and Drug Administration [FDA] Tox21 Assay Overview: CREB (cyclic-AMP Responsive Element Binding Protein) is a cellular transcription factor. It binds to certain DNA sequences called cAMP Responsive Elements (CRE) and regulates the transcription of the genes. […] This cell line can be used to find agonists/antagonists of the cyclic AMP signaling pathway. The activation of the report gene under culture conditions can be detected by fluorescence intensity. This cell line has been used to screen the Tox21 10K compound library to identify agonists that induce oxidative stress. The cytotoxicity of the Tox21 compound library against the CRE-bla cell line was tested in parallel by measuring the cell viability using CellTiter-Glo assay (Promega, Madison, WI) in the same wells.
Tox21 Assay Protocol Summary: CRE-bla Hek 293T cells were suspended in assay medium (DMEM containing 10% dialyzed FBS, 0.1 mM NEAA, 1 mM sodium pyruvate and 25 mM HEPES) and dispensed at 2,000 cells/4 uL /well into 1536-well black wall/clear bottom plates using a Multidrop Combi (ThermoFisher Scientific, Waltham, MA) dispenser. After the assay plates were incubated at 37 C/5% CO2 for 18 hrs, 23 nL of compounds dissolved in DMSO, positive controls or DMSO only was transferred to the assay plate by a pintool workstation (Kalypsys, San Diego, CA), followed by addition of 1 uL of 1.25uM NKH477 (0.25 uM as final concentration) in assay medium using a Flying Reagent Dispenser (Aurora Discovery, San Diego, CA). The plates were incubated at 37 C and 5% CO2 for 3 hrs. Then 1 uL of LiveBLAzer B/G FRET substrate (Invitrogen, Carlsbad, CA) was added to each well using Bioraptr Flying Reagent Dispenser (FRD, Aurora Discovery, San Diego, CA). The plates were incubated at room temperature for 2 h, then fluorescence intensities were measured using an Envision plate reader (PerkinElmer, Shelton, CT) at Excitation 405nm, Emission 460nm and 530nm. The % activity was determined from the ratio of 460nm/530nm. For cell viability readout that measures cytotoxicity, 4 uL /well of CellTiter-Glo reagent was added into the assay plates using Bioraptr FRD. After 30 min incubation at room temperature, the luminescence intensity in the assay plates was measured using a ViewLux (PerkinElmer, Shelton, CT) plate reader.
Background: qHTS replaces the single test concentration by a dilution series.
On to `CN1CCN(CCC(=O)N2c3ccccc3Sc3ccc(C(F)(F)F)cc32)CC1`, for which the Potency result was “inactive”. Still for that read-out and setting: with `C=CC(=O)OCCCl` the entry was “inactive”. Still for that read-out and setting: the same measure for `CNCC(O)c1ccc(O)c(O)c1` (stereo not given): “inactive”; for `COc1ccc2nc(NC(=O)Nc3ccccc3)sc2c1`: “inactive”. The same measure, in the same setting: the same measure for `C[Si](Cl)(c1ccccc1)c1ccccc1`: “inactive”; for `CC(C)C(=O)OC(=O)C(C)C`: “inactive”.

Turning to `CN(C)c1ccc(C2(c3ccc(N(C)C)cc3)OC(=O)c3cc(N(C)C)ccc32)cc1`, the Potency result was “inactive”. With `C[C@H]1C[C@H](O)c2ccsc2S1(=O)=O`, the Potency entry was “inactive”. With `CCNC(=O)C1CC(C)CCC1C(C)C` (stereo not given), the Potency entry was “inactive”. The same measure, in the same setting: with `COc1ccc(C(C)=O)cc1` the entry was “inactive”; with `C[C@]12CCC(=O)C=C1CC[C@@H]1[C@@H]2C(=O)C[C@@]2(C)[C@H]1CC[C@]2(O)C(=O)CO`, “inactive”. On the same count and under the same terms, the same measure for `CCCCCCCCCC[N+](C)(CCCCCCCCCC)CCC[Si](OC)(OC)OC`: 27.3 µM (active); for `CC(C)(C)Cl`: “inactive”; for `NCC1CCC(C(=O)Oc2ccc(CCC(=O)O)cc2)CC1` (stereo not given): “inactive”. As to `CCN1CC(CCN2CCOCC2)C(c2ccccc2)(c2ccccc2)C1=O` (stereo not given), the Potency result was “inactive”. Regarding `CCN=c1cc2oc3cc(NCC)c(C)cc3c(-c3ccccc3C(=O)OCC)c-2cc1C`, the Potency was 68.3 µM (active) and 50.8 µM (active). Same read-out and setting: with `CC(=O)c1ccc2ccc3ccccc3c2c1` the entry was “inactive”. For `CCc1cc2cc(OC)c(OC)cc2c(Cc2ccccc2)n1`, the Potency result was “inactive”. Turning to `CC(C)(C)CC(C)(C)c1ccc(O)c(-n2nc3ccccc3n2)c1`, the Potency entry was “inactive”. Still for that read-out and setting: with `CCC1(c2cnc[nH]2)Cc2ccccc2C1` the entry was “inactive”.

Take `CCCCCCc1ccc(N)cc1`: the Potency result was “inactive”. Take `CC1=CC(=O)CC(C)(C)C1(O)/C=C/C(C)=C\C(=O)O` (stereo not given): the Potency entry was “inactive”. The same measure, in the same setting: the same measure for `CC1(C)[C@H](C(=O)OCc2cccc(Oc3ccccc3)c2)[C@@H]1C=C(Cl)Cl`: “inactive”; for `CCC(=O)c1ccc2c(c1)N(CCCN(C)C)c1ccccc1S2`: “inactive”. On the same count and under the same terms, with `Cc1cc(NC(=O)C2=C(O)c3ccccc3S(=O)(=O)N2C)no1` the entry was “inactive”; with `FC(F)(F)c1ccccc1Cl`, “inactive”. Regarding `CCCCCCCCCCCCCC=O`, the viability change, negative = cytotoxic was -4.53% [at 8.39 µM] (inactive). In the case of `CC(=O)OCC(CCn1cnc2cnc(N)nc21)COC(C)=O`, the Potency entry was “inactive”. Same read-out and setting: with `C[N+](C)(C)CC[N+]1(C)Cc2c(Cl)c(Cl)c(Cl)c(Cl)c2C1` the entry was “inactive”; with `[Cl][Eu]([Cl])[Cl]`, “inactive”; with `CN1CCN(C2=Nc3cc(F)ccc3Cc3ccccc32)CC1`, “inactive”. Take `CNCc1cc(F)ccc1Oc1ccc(Cl)c(Cl)c1`: the Potency result is “inactive”.

As for `CC1CC(OC(=O)c2ccccc2O)CC(C)(C)C1` (stereo not given), the Potency entry is “inactive”.

For `Cc1cc(=O)n(-c2ccccc2)n1C`, the Potency result is “inactive”.

For the compound `Cc1c(C(=O)O)cccc1[N+](=O)[O-]`, the Potency result was “inactive”.

As for `Cc1ccc(NC(=O)c2ccc(CN3CCN(C)CC3)cc2)cc1Nc1nccc(-c2cccnc2)n1`, the Potency result was “inactive”. Still for that read-out and setting: the same measure for `CCCCCCCC/C=C\CCCCCCCC(=O)O`: “inactive”; for `CNCCCN1c2ccccc2CCc2ccccc21`: “inactive”. For the compound `O=C(c1ccc(O)cc1)c1ccc(O)cc1O`, the Potency result was “inactive”. Same read-out and setting: the same measure for `O=C(Nc1ccc([N+](=O)[O-])cc1)Nc1ccc([N+](=O)[O-])cc1`: “inactive”.

The values are drawn from PubChem BioAssay (Tox21).
